# Measurements from article PMC7862700, “An all-to-all approach to the identification of sequence-specific readers for epigenetic DNA modifications on cytosine”.
# Columns and labels:
# Experiment in all cases: DAPPL (digital affinity profiling via proximity ligation, sequencing); 10 mM Tris-HCl pH 7.5, 50 mM NaCl, 1 mM DTT, 4% glycerol, room temperature, 30 min; GST-TFs on glutathione beads, 16-mer random dsDNA library, 0.1% formaldehyde crosslink after washing; high values mean tight binding
# FEV = target: T1, FEV (Homo sapiens, UniProt Q99581 1-238); settings: protein: recombinant; tags: N-terminal GST; dsDNA, one strand shown
# T1 sequence: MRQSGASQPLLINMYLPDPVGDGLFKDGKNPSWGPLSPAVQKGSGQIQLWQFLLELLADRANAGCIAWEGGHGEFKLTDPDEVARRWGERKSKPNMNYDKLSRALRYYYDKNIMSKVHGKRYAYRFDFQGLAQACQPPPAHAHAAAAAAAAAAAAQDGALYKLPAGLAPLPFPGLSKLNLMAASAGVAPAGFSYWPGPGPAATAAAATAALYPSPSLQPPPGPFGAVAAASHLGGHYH
# How it was run: (§1)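 Binding signal is each hexamer's read frequency for a factor divided by its frequency in the tag-only sample. The factors were GST-fused human transcription factors from yeast, captured on glutathione beads, DNA-barcoded and pooled with that sample. Pools were incubated with 200 nmole of a random double-stranded 16-mer DNA library in Tris/NaCl/DTT/glycerol buffer at room temperature for 30 min, then washed, crosslinked with 0.1% formaldehyde, proximity-ligated with BsaI/T4 ligase (1 h, 37 °C), PCR-amplified and sequenced on an Illumina NextSeq500.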
# ETV5 = ETV5 (Homo sapiens, UniProt P41161 1-510); settings: protein: recombinant; tags: N-terminal GST; dsDNA, one strand shown
# Chain of ETV5 (P41161 whole entry): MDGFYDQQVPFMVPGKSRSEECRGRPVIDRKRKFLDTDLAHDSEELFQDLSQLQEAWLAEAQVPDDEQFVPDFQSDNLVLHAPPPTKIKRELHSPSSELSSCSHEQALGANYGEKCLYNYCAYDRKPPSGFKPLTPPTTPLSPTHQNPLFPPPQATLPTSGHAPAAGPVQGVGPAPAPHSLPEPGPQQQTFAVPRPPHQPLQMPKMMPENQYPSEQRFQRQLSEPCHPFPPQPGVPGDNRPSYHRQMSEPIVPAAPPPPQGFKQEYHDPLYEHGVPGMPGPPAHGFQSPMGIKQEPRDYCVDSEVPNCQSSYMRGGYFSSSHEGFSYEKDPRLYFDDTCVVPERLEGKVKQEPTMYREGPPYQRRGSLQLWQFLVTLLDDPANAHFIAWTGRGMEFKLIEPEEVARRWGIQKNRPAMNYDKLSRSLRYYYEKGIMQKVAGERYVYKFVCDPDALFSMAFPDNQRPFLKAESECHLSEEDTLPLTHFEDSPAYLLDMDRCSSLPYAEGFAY
# How it was run: as §1
# HSF1 = HSF1 (Homo sapiens, UniProt Q00613 1-529); settings: protein: recombinant; tags: N-terminal GST; chain copies: 3; dsDNA, one strand shown
# Chain of HSF1 (Q00613 whole entry): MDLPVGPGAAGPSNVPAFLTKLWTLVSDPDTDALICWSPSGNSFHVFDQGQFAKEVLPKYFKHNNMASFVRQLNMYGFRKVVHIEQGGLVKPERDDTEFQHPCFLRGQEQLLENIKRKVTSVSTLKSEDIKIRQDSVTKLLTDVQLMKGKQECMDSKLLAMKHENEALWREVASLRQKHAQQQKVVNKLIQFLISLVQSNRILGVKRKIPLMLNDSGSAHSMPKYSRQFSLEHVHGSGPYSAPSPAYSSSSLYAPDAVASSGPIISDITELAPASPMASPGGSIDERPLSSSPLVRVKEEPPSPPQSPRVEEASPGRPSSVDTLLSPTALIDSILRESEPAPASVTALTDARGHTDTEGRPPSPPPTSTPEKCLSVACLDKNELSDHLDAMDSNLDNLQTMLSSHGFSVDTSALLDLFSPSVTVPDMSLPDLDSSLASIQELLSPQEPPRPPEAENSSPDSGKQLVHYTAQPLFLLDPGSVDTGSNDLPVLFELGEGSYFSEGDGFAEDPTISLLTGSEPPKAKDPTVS
# How it was run: as §1
# SPIC = target: T2, SPIC (Homo sapiens, UniProt Q8N5J4 1-248); settings: protein: recombinant; tags: N-terminal GST; dsDNA, one strand shown
# T2 sequence: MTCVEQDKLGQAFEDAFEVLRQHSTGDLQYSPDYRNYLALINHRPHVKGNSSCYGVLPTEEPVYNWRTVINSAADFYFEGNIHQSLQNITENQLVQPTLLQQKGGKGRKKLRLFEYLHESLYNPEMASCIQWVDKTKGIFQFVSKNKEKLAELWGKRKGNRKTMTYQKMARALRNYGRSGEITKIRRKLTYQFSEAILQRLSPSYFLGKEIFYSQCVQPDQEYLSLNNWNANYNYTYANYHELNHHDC
# How it was run: as §1
# ELF4 = ELF4 (Homo sapiens, UniProt Q99607 1-663); settings: protein: recombinant; tags: N-terminal GST; dsDNA, one strand shown
# Chain of ELF4 (Q99607 whole entry): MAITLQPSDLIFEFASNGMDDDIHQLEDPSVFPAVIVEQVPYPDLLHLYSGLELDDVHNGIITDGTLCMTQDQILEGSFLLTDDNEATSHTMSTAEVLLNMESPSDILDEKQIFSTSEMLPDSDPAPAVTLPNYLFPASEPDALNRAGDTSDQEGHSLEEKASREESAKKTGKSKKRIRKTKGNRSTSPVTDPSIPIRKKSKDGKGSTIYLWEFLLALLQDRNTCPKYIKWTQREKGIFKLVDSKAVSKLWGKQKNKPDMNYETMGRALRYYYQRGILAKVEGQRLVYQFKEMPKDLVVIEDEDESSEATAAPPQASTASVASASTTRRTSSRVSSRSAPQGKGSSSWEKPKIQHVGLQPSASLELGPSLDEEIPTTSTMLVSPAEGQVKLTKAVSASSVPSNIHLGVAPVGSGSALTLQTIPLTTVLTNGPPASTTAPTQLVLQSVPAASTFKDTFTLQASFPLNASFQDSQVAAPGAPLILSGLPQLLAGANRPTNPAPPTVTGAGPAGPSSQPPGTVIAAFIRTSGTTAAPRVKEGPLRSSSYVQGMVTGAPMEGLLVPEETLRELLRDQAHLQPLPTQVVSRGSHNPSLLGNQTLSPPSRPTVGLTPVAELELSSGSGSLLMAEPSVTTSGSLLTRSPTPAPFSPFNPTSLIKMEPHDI
# How it was run: as §1
# ELK4 = target: T3, ELK4 (Homo sapiens, UniProt P28324-2 1-405); settings: protein: recombinant; tags: N-terminal GST; dsDNA, one strand shown
# T3 sequence: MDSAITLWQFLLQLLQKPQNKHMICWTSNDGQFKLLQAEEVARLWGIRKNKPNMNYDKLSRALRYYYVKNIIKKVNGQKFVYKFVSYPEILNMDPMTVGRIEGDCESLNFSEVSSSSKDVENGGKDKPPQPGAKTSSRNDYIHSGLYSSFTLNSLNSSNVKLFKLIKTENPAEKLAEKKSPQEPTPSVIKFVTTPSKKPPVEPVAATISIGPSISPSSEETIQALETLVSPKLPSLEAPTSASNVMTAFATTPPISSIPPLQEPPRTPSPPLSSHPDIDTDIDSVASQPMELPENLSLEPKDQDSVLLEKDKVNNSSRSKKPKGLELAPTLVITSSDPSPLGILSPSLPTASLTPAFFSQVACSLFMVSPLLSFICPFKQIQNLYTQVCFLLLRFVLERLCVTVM
# How it was run: as §1
# ETV2 = target: T4, ETV2 (Homo sapiens, UniProt O00321 1-342); settings: protein: recombinant; tags: N-terminal GST; dsDNA, one strand shown
# T4 sequence: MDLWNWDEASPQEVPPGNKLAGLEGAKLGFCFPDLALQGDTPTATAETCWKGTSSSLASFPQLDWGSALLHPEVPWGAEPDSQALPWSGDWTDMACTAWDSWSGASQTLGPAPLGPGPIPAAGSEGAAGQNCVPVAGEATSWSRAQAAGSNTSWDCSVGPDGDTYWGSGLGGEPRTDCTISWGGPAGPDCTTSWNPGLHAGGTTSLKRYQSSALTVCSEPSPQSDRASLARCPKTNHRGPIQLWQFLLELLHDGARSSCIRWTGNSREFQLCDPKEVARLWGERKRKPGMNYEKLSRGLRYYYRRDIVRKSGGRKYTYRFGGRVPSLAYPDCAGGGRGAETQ
# How it was run: as §1
# ELF3 = target: T5, ELF3 (Homo sapiens, UniProt P78545 1-371); settings: protein: recombinant; tags: N-terminal GST; dsDNA, one strand shown
# T5 sequence: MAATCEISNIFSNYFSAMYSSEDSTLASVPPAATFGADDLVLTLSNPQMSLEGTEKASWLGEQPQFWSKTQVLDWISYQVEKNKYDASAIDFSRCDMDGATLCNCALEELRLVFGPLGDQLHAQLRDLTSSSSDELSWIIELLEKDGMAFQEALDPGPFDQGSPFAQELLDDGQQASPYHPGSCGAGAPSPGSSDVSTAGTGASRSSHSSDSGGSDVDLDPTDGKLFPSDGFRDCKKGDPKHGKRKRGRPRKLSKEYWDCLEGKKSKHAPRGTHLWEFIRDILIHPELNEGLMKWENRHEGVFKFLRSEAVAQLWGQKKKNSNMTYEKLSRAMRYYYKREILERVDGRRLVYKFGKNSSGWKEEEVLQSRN
# How it was run: as §1
# CRX = CRX (Homo sapiens, UniProt O43186 1-299); settings: protein: recombinant; tags: N-terminal GST; dsDNA, one strand shown
# Chain of CRX (O43186 whole entry): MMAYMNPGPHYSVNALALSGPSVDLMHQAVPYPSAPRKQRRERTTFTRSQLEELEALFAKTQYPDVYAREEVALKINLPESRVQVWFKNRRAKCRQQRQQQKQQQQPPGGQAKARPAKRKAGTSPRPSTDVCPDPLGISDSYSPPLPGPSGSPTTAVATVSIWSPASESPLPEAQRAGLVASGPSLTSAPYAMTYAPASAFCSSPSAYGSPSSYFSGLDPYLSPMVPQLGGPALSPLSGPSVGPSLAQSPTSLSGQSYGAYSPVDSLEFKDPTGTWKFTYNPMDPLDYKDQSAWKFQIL
# How it was run: as §1
# ETV1 = ETV1 (Homo sapiens, UniProt P50549 1-477); settings: protein: recombinant; tags: N-terminal GST; dsDNA, one strand shown
# Chain of ETV1 (P50549 whole entry): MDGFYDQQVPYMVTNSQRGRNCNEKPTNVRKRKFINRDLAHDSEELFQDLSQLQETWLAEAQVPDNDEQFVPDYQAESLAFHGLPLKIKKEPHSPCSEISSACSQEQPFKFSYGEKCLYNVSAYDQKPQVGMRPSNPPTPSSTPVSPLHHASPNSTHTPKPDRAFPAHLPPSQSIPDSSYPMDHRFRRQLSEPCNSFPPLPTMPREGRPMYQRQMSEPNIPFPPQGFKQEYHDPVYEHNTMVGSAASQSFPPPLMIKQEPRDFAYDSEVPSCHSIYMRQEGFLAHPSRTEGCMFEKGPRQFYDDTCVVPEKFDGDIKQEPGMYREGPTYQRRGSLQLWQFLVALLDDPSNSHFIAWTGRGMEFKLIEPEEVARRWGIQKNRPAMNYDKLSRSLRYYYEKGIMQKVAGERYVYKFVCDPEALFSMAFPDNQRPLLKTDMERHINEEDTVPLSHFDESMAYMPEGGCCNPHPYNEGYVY
# How it was run: as §1
sequence,measurement,setting,value
CCTCTC,binding signal,FEV,"1.36 fold enrichment (6-mer frequency, TF over GST control)"
same,binding signal,ETV5,"1.34 fold enrichment (6-mer frequency, TF over GST control)"
same,binding signal,HSF1,"1.23 fold enrichment (6-mer frequency, TF over GST control)"
same,binding signal,SPIC,"1.46 fold enrichment (6-mer frequency, TF over GST control)"
same,binding signal,ELF4,"1.48 fold enrichment (6-mer frequency, TF over GST control)"
same,binding signal,ELK4,"1.36 fold enrichment (6-mer frequency, TF over GST control)"
same,binding signal,ETV2,"1.44 fold enrichment (6-mer frequency, TF over GST control)"
same,binding signal,ELF3,"1.5 fold enrichment (6-mer frequency, TF over GST control)"
same,binding signal,CRX,"1.16 fold enrichment (6-mer frequency, TF over GST control)"
same,binding signal,ETV1,"1.42 fold enrichment (6-mer frequency, TF over GST control)"
